Screening results as filed in PubChem.
Hits are enriched below; roughly 19% of the tested compounds scored in any of these assays.
TDP1 cell CPT: DT40-hTDP1 cell growth loss with CPT; chicken DT40 Tdp1-/-;hTDP1 cells + 20 nM CPT, ATP luminescence, 48 h; AID 686979; Potency, µM (top dose mostly 46.2 µM), for inactives: top-dose activity change, negative = growth inhibition, usual class: inhibitors; 420,000 tested, 12% active; further: potency means the concentration at half of the fitted maximal effect; nearly all actives have a fitted effect of over 55% in size
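Cell growth measured by CellTiter-Glo luminescence after a minimum 48 h, 37 C compound exposure with 20 nM CPT in Tdp1-knockout DT40 cells stably expressing hTDP1, seeded 400/well; qHTS titration format.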
DT40 TDP1 no CPT: qHTS for Inhibitors of human tyrosyl-DNA phosphodiesterase 1 (TDP1): qHTS in cells in absence of CPT. DT40 Tdp1-/- hTDP1 cells, no CPT, ATP luminescence, 48 h. Potency, µM (top dose mostly 46.2 µM), for the others: top-dose activity change, negative = growth inhibition, most hits filed as inhibitors. 420,000 tested, 15% active; further: potency means the concentration at half of the fitted maximal effect; nearly all actives have a fitted effect of over 55% in size
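Growth of hTDP1-complemented DT40 Tdp1-knockout cells is measured by ATP luminescence after at least 48 hr compound exposure at 37 °C, with DMSO substituting for the 20 nM CPT used in the parallel screen.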
IL-1B inflam inh: inhibitors of inflammasome signaling (IL-1 beta secretion); THP-1 LPS/ATP IL-1B secretion, AlphaLISA, 16 h; stronger effect = lower value; activity change, % at 57.5 µM; 360,000 tested, 4.7% active; AID 743279; in the data active means activity change below about -50%; inconclusive means mostly about -30% to -49%
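Secreted IL-1B measured by AlphaLISA bead assay after 16 h compound exposure of THP-1 cells; compounds (final up to 57.5 uM) added 1 h before LPS (250 ng/mL) and ATP (1.25 mM) stimulation; lower signal means less secretion.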
HT1080 IDH1KD tx: HT-1080 IDH1 knockdown cell toxicity (counter line); HT-1080 IDH1 knockdown viability, ATP luminescence, 48 h; Potency, µM (top dose mostly 46.1 µM), for the others: at the top dose activity, negative = toxicity, most hits filed as cytotoxic; 360,000 tested, 2% active; AID 686971;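 further: potency means the concentration at half of the fitted maximal effect; 0% = DMSO wells and -100% = cell-free medium wells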
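% activity derives from luminescence (CellTiter-Glo), normalised to DMSO and no-cell wells. HT-1080-IDH1KD cells, 750/well, had 48 h compound exposure at 37 °C.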
HT1080-NT tox: kills 2HG-producing HT-1080-NT fibrosarcoma cells; AID 686970; HT-1080-NT fibrosarcoma viability, CellTiter-Glo ATP luminescence, 48 h; Potency, µM (series often up to 46.1 µM), for the others: at the highest dose activity, negative = less viability, most hits filed as cytotoxic; 360,000 tested, 1.6% active;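 further: NT is the 2HG producing partner of a matched IDH1 knockdown line; potency means the concentration at half of the fitted maximal effect; 0% = DMSO-treated cells and -100% = media-only wells without cells; nearly all actives have a fitted effect of over 55% in size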
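Fibrosarcoma NT cells, 750 per well in 5% FBS RPMI, were exposed to compound for 48 hours. Viability: CellTiter-Glo luminescence.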
* marks the source's active call; other numbers are inactive results; i = inactive; ? = inconclusive; / = not tested or not shown; [ ] = dose if it differs, or a comment. Unless noted, the call rests on the fitted dose curve; in most records, active means well fitted curve in the direction sought with a large enough effect; inconclusive means small, poorly fitted or top-dose-only effect, or another doubt; inactive means no such curve, though single readings can be large; an effect the other way counts as inactive or inconclusive. Unless noted, on the % scale 0 is the no-effect control and ±100 the full control effect.

SMILES | TDP1 cell CPT | DT40 TDP1 no CPT | IL-1B inflam inh | HT1080 IDH1KD tx | HT1080-NT tox
COc1cc(CC(CC(=O)c2ccc3c(c2)OCO3)C(=O)O)cc(OC)c1OC (stereo unspecified) | 14.5% | 1.0% | 14.3 | 2.2% | 15.9%
CCc1ccc(CNC(=O)CCC(=O)N2Cc3cccc(OC)c3Oc3ncccc32)cc1 | ? | ? | -7.1 | 0.6% | 3.9%
CCc1nnc(NC(=O)c2nc(SCc3ccc(F)cc3)ncc2Cl)s1 | -10.3% | -18.3% | / | / | /
O=C(CSc1ncnc2ccccc12)Nc1cc(S(=O)(=O)N2CCCCC2)ccc1Cl | ? | 25.9µM* | 1.9 | -21.0% | -0.4%
O=C(c1ccc(S(=O)(=O)Nc2ccccc2)cc1)N1CCCC(C(F)(F)F)C1 (stereo unspecified) | ? | ? | 98.2 | -2.1% | 3.4%
CC1CN(S(=O)(=O)c2cccc(C(=O)NCC(c3cccs3)N3CCOCC3)c2)CC(C)O1 (stereo unspecified) | -16.9% | -7.9% | 38.6 | 5.1% | 0.6%
CCCOc1ccc(/C=C/C(=O)N2CCN(C(=O)c3ccco3)CC2)cc1OC | ? | 13µM* | 2.4 | 9.1% | 5.2%
COC(=O)c1cc(OC)c(OC)cc1NC(=O)c1cc(C(C)(C)C)oc1C | ? | -1.1% | 32.6 | 8.2% | ?
COc1ccc(CCNC(=O)CCCCn2c(=O)c3ccccc3n(Cc3ccc(F)cc3Cl)c2=O)cc1OC | 20.6µM* | 6.51µM* | / | / | /
CC[C@H](C)Cc1cn([C@@H](CCCCNC(=O)OC(C)(C)C)C(=O)NCCCCCCCCCCC(=O)N2CCN(C(=O)OC(C)(C)C)CC2)nn1 | ? | 16.4µM* | 6.9 | -2.5% | -1.6%
O=C(CNC(=O)c1ccc2c(c1)OCO2)N/N=C(Br)/C=C/c1ccccc1 | 2.59µM* | 7.31µM* | -61.2* | 14.6µM* | ?
O=C1C(Cl)=C(NCCc2ccccc2)C(=O)c2ccccc21 | 0.82µM* | 1.46µM* | ? | ? | 9.2µM*
CCOC(=O)c1ccc(N2CCN(c3cc(C)ccc3C)CC2)c(NC(=O)Nc2ccc(Cl)cc2)c1 | 4.61µM* | 4.61µM* | / | / | /
CCOC(=O)C1=CCCN(S(=O)(=O)c2ccc(C)cc2)C1 | ? | 20.6µM* | 28.0 | 9.9% | -0.6%
C=C1C(=O)O[C@H]2C[C@]3(C)C([C@@H](OC(=O)/C(C)=C/C)[C@H]12)[C@](C)(O)CC[C@H]3O (stereo partly specified) | 14.6µM* | 8.2µM* | -58.2* | ? | ?
CCCCn1nc(NC(=O)CC)c2cc3cc(OC)ccc3nc21 | ? | ? | 10.9 | 6.9% | 11.9%
Cc1cc(C)cc(-c2nnc(SCc3ccc(C(=O)O)cc3)o2)c1 | ? | ? | -12.6 | -1.1% | 2.2%
Clc1cccc(Cc2c(-c3ccccc3)nc3c4ccccc4ccn23)c1 | ? | 13µM* | 19.9 | -19.0% | -25.0%
COc1ncc2nc(-c3ccccc3)c(=O)n(C)c2n1 | -7.7% | -2.8% | / | / | /
Cn1c(=O)c2nc(NCc3ccccc3)cnc2n(C)c1=O | ? | 13µM* | 8.3 | 12.6% | -1.7%
COc1cc(SC)ccc1C(=O)Nc1cccc(S(=O)(=O)NC2=NCCCCC2)c1 | 20.6µM* | ? | -13.0 | -5.4% | -13.1%
C#CCOc1ccc(/C=N/NC(=O)c2cccnc2)cc1OCC | -15.3% | 11.8% | -0.1 | 9.3% | 5.6%
Cc1ccc(-c2[nH]ncc2/C=C(\C#N)C(=O)NC2CCCCC2)cc1 | ? | 20.6µM* | -58.8* | ? | ?
COc1ccc2nc3cc(Cl)ccc3c(Nc3cc(C(C)C)c(O)cc3C)c2c1 | 23.1µM* | ? | -90.1* | ? | 20.6µM*
Cn1c(/C=C/c2ccc([N+](=O)[O-])o2)nc2ccccc2c1=O | 0.259µM* | 0.259µM* | -97.5* | ? | ?
SMILES | TDP1 cell CPT | DT40 TDP1 no CPT | IL-1B inflam inh | HT1080 IDH1KD tx | HT1080-NT tox
COC(=O)[C@@]1(Cc2ccc(OC)cc2)[C@H]2c3cc(C(=O)N4CCCC4)n(CCc4ccc(OC)c(Br)c4)c3C[C@H]2CN1C(=O)c1ccccc1 | 14.6µM* | 20.6µM* | 0.0 | 5.6% | 23.0%
CCOC(=O)C1=CCN(S(C)(=O)=O)C1c1ccc(C)cc1 (stereo unspecified) | -5.3% | -13.6% | -4.9 | 19.9% | 15.5%
NC(=S)NC(c1ccccc1)c1ccncc1 (stereo unspecified) | -1.0% | 8.7% | 16.2 | 6.8% | ?
O=C(NCC1CCC2(CCN(Cc3cc4ccccc4o3)CC2)O1)c1ccccc1 (stereo unspecified) | 9.6%[9.04 µM] | -11.8% | / | / | /
C/C(=N\NC(=O)CNc1ccccc1)c1ccccc1 | 1.3% | 1.7% | -7.0 | 4.0% | -2.3%
CCc1ccc(NC(=O)CSc2nc3n[nH]c(C)c3c(=N)n2-c2ccc(C)cc2)cc1 | 6.51µM* | 3.66µM* | / | / | /
O=C(/C=C/[C@H]1O[C@@H](n2cnc3c(NC(=O)c4ccccc4)ncnc32)[C@H](O)[C@@H]1O)NCc1cccs1 | -28.1% | -13.2% | -4.5 | 9.6% | 24.0%
CCCN1C(=O)C(O)(C2CC(=O)CC(C)(C)O2)c2ccccc21 (stereo unspecified) | 5.8µM* | 5.8µM* | 28.1 | 9.6% | -1.6%
O=C(CN1C(=O)NC2(CCCC2)C1=O)NCCN1C(=O)S/C(=C\c2ccccc2F)C1=O | ? | ? | -2.6 | -11.3% | -2.6%
O=C(NNS(=O)(=O)c1ccc(C(F)(F)F)cc1)c1cnn(-c2ccccc2)c1C(F)(F)F | -19.0% | -14.4% | 0.0 | 1.5% | 4.4%
NN1C(=O)NC(c2ccccc2)(c2ccccc2)C1=O | -6.2% | 16.2% | -0.2 | -1.1% | -1.6%
COc1cccc(C(=O)Nc2ccc(C(=O)c3ccccc3)cc2)c1 | -18.9% | 16.4µM* | -5.1 | -17.9% | -19.3%
Cc1cccc(Cn2nnc3c(=O)[nH]c(C4CCCN(C(=O)c5ccc(C(C)(C)C)cc5)C4)nc32)c1 (stereo unspecified) | ? | 20.6µM* | / | / | /
O=c1[nH]c(=O)n(Cc2ccccc2)c2c1CCC2 | -14.6% | ? | 17.6 | -4.4% | 2.9%
CSc1ccc(NC(=O)NCCCN2CCN(c3ccccc3F)CC2)cc1 | 20.6µM* | 20.6µM* | ? | ? | ?
O=C(/C(=C/c1ccc(Cl)cc1)c1nc2ccccc2[nH]1)c1ccccc1 | 13µM* | 7.31µM* | -100.6* | 4.11µM* | 2.91µM*
c1cnc2ccc(-c3ccc4ncccc4c3)cc2c1 | ? | 4.11µM* | ? | ? | -28.7%
CNc1ncnc2c1ncn2[C@H]1CN(Cc2ccc(F)cc2)C[C@@H](CO)O1 | -25.9% | -23.5% | 34.8 | -0.9% | 21.5%
O=C(Cc1ccsc1-c1ccccc1)NO | 25.9µM* | 20.6µM* | -28.3 | ? | ?
CCS(=O)(=O)n1nc(-c2ccccc2)nc1SC | -4.3% | -11.8% | -8.5 | 5.6%[9.24 µM] | 8.3%
O=C1c2ccccc2C(c2nnnn2Cc2ccccc2)N1C1CC1 (stereo unspecified) | 4.5% | -6.8% | 20.6 | 4.8% | 5.8%
OC(COc1ccc(C2C=CCC2)cc1)CN1CCCCC1 (stereo unspecified) | ? | ? | -10.1 | ? | ?
O=C(Nc1ccc(F)c(Cl)c1)c1ccc2sc([C@@H]3O[C@H](CO)[C@H](O)[C@H](O)[C@H]3O)nc2c1 | -6.5% | -10.5% | 9.3 | 7.5% | 3.5%
